{"source": "ChEMBL document CHEMBL2218924", "about": "“A broad activity screen in support of a chemogenomic map for kinase signalling research and drug discovery” (Biochem J, 2013)"}
{"molecular_target": "T1, Tyrosine-protein kinase ZAP-70 (Homo sapiens) (UniProt P43403)", "T1 sequence (whole entry)": "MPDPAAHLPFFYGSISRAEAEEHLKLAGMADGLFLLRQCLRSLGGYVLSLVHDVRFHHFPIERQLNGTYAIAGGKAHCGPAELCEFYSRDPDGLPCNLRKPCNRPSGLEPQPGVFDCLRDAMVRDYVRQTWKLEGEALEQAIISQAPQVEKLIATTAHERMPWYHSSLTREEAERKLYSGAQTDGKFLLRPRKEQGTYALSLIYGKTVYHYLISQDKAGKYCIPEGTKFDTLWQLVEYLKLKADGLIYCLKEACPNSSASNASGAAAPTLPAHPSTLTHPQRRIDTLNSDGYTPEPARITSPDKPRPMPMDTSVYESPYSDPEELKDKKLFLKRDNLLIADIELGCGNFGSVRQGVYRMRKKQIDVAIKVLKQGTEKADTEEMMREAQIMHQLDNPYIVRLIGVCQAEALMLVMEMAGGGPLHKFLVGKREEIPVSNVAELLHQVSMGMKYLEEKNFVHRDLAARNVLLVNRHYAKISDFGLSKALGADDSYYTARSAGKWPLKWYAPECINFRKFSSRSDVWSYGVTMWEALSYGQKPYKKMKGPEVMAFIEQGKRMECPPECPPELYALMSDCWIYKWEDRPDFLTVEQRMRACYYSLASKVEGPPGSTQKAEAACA", "conditions": "at 10 µM", "units": {"residual activity": "%"}}
{"smiles": "O=C1NC(=O)C(c2cn(CCCn3ccnc3)c3ccccc23)=C1Nc1ccccc1", "residual activity": 118}
{"smiles": "COc1cc2nccc(Oc3ccc(NC(=O)Nc4cc(C)on4)c(Cl)c3)c2cc1OC", "residual activity": 107}
{"smiles": "Cc1ccc(NC2=CC(=O)c3sc(C)nc3C2=O)cc1", "residual activity": 96}
{"smiles": "CC(C)n1cnc2/c(=N/c3cccc(Cl)c3)nc(NCCO)[nH]c21", "residual activity": 117}
{"smiles": "CO[C@H]1[C@@H](OC)C[C@H](C)[C@@H](OC)C2=CC(=O)C=C(NC(=O)/C(C)=C/C=C/[C@H](OC)[C@@H](OC(N)=O)/C(C)=C/[C@@H]1C)C2=O", "residual activity": 112}
{"smiles": "O=c1c2ccccc2[nH]c(=S)n1CCN1CCC(=C(c2ccc(F)cc2)c2ccc(F)cc2)CC1", "residual activity": 94}
{"smiles": "CC(C)[C@H](CO)Nc1nc(Nc2cc(N)cc(Cl)c2)c2ncn(C(C)C)c2n1", "residual activity": 98}
{"smiles": "CC#CC(=O)Nc1cc2c(Nc3ccc(F)c(Cl)c3)ncnc2cn1", "residual activity": 100}
{"smiles": "COc1cccc(-c2cc(=O)c3ccccc3o2)c1N", "residual activity": 120}
{"smiles": "O=C1Nc2ccc(Br)cc2/C1=C\\c1cc2c([nH]1)CCCC2", "residual activity": 124}
{"smiles": "C[C@@H](N)[C@H]1CC[C@H](C(=O)Nc2ccncc2)CC1", "residual activity": 122}
{"smiles": "CO[C@@H]1[C@H](N(C)C(=O)c2ccccc2)C[C@H]2O[C@]1(C)n1c3ccccc3c3c4c(c5c6ccccc6n2c5c31)C(=O)NC4", "residual activity": 60}
{"smiles": "O=C1Cc2c([nH]c3ccc([N+](=O)[O-])cc23)-c2ccccc2N1", "residual activity": 105}
{"smiles": "O=C(Nc1cccc(Nc2cc(Nc3cccc(C(F)(F)F)c3)ncn2)c1)C1CC1", "residual activity": 101}
{"smiles": "O=C1Nc2cc(Br)ccc2/C1=C1/Nc2ccccc2/C1=N\\O", "residual activity": 95}
